Test results taken from PubChem BioAssay (NCI).
Compounds without any hit were thinned out: in the full panel of roughly 83,000, 20% have a hit.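 How to read the values: 0–100, growth inhibition (40 = 60% inhibited); 0, no net growth; -100 to 0, cell death (-40 = 40% of starting cells died; -100 = all dead).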 The source made the active and inactive calls.

These molecules were tested on SN12C renal (assay: NCI-60 one-dose screen, 48 h (100 = growth as untreated, 0 = no growth, -100 = all killed)). Conditions: 10 µM unless noted.
Description: Growth inhibition of the SN12C human tumor cell line is measured as a screen for anti-cancer activity. Cells are grown in 96 well plates and exposed to the test compound for 48 hours. Compounds are tested at a single concentration, which is 10^-5 M for most compounds. The reported endpoint is percent growth (GI% or GIPRCNT), where numbers from 0 - 100% represent growth inhibition, and numbers from -100% - 0 represent cell death. For example, a value of 40 represents 60% growth inhibition. A value of 0 means no net growth occurred over the course of the experiment. A value of -40 indicates 40% of cells at the beginning of the experiment died by the end of the experiment. A value of -100 means all cells are dead at the end of the experiment.
NCI-60 Human Tumor Cell Lines Screen was performed using the standard one-dose NCI protocol, which is described in more detail at https://dtp.cancer.gov/discovery_development/nci-60/default.htm.
Compounds with GIPRCNT values below 10 were considered active. Activity score was based on GIPRCNT using the following formula: […]
Score is 0 for GIPRCNT values of 100 or above, 50 for GIPRCNT values of 0, and 100 for GIPRCNT values of -100.

| Compound | growth |
| --- | --- |
| Cn1c(=O)c2[nH]c(N/N=C/c3ccccc3Br)nc2n(C)c1=O | 104% (inactive) |
| COc1ccc(NC(=O)c2sc3nc(C)c(C(=O)/C=C/c4cccc(OC)c4)cc3c2N)cc1 | 19.7% (inactive) |
| N#C/C(=C\c1ccc(-c2ccc(Cl)cc2)o1)C(=O)Nc1ncc(Cc2ccc(Cl)cc2)s1 | -0.639% (active) |
| CN(CCn1sc(=O)n(Cc2ccccc2)c1=O)Cc1ccc2c(Cl)cc(Cl)c(O)c2n1 | 34.7% (inactive) |
| CN(C)CCCn1c2c(c3ncccc3c1=O)C(=O)c1ccccc1-2 | 34.7% (inactive) |
| O=C(CCc1nnc(Cn2cnc3nc[nH]c3c2=O)o1)c1nc2ncccc2[nH]1 | 95.1% (inactive) |
| CO[C@]12C=C/C(=C(/C(=O)OCc3cccnc3)C(=O)CCCCCCCC[C@@]3(OC)C=C/C(=C(/C(=O)OCc4cccnc4)C(=O)CCCCCCCC1)O3)O2 | 5.99% (active) |
| COc1ccc(-c2nc(/C=C3\SC(=NCc4ccccc4)NC3=O)c3ccccn23)cc1 | -19.7% (active) |
| C=C(C)[C@@H]1CC[C@]2(C(=O)O)CC[C@]3(C)[C@H](CC[C@@H]4[C@@]5(C)C[C@@H](Cc6cn(CCO[C@@H]7O[C@H](COC(C)=O)[C@H](OC(C)=O)[C@H](OC(C)=O)[C@H]7OC(C)=O)nn6)[C@H](O)C(C)(C)[C@@H]5CC[C@]43C)[C@@H]12 | 70.3% (inactive) |
| CCCCNc1ccc(C#N)c(OCCN(CC)CC)c1 | 105% (inactive) |
| CCN1C(=O)N(CC)C2C1NN=c1s/c(=C\c3cccc([N+](=O)[O-])c3)c(=O)n12 (stereo not given) | 25.5% (inactive) |
| Cc1c(-c2nc3ccc(F)cc3c(=O)[nH]2)c2ccccc2n1C | 38.8% (inactive) |
| O=[N+]([O-])C1C(c2ccccc2)C12c1ccccc1-c1ccccc12 (stereo not given) | 23% (inactive) |
| O=c1c2cc(-c3ccccc3)sc2nc2sc(-c3ccccc3)nn12 | 104% (inactive) |
| C=C(C)[C@@H]1CC[C@]2(C(=O)N3CCN(C)CC3)CC[C@]3(C)[C@H](CC[C@@H]4[C@@]5(C)CC(=C/c6ccncc6)/C(=N/O)C(C)(C)[C@@H]5CC[C@]43C)[C@@H]12 | 74.7% (inactive) |
| C=CC(=O)NCc1ccc(Nc2nccc(-c3ccc(N4CCCC4)c(C#N)c3)n2)cc1 | 41.3% (inactive) |
| CS(=O)(=O)Nc1cc(-c2ccc3ncnc(Nc4c(Cl)ccc5c4OCO5)c3c2)cnc1Cl | 9.89% (active) |
| COc1ccc2nc3ccc(OC)cc3c(SCCCN)c2c1 | 67.9% (inactive) |
| CC(C)CCC[C@@H](C)[C@H]1CC[C@H]2[C@@H]3CC=C4C[C@@H](C(C(=O)O)C(=O)O)CC[C@]4(C)[C@H]3CC[C@]12C | -12.2% (active) |
| Cc1cc(Cl)ccc1NC(=O)c1cc2ccccc2cc1O | 3.74% (active) |

| Compound | growth |
| --- | --- |
| O=C1/C(=C/c2ccc(F)cc2)COc2ccc(O)c(O)c21 | -49.9% (active) |
| COc1ccc(/C=C2\C(=O)N=C3N2NC(c2cc(Br)ccc2O)C=C(C)N3c2ccccc2)cc1 (stereo not given) | 97.6% (inactive) |
| CCOC(=O)C(=Cc1cccc(Cl)c1)C(=O)OCC | 33.3% (inactive) |
| CCOC(=O)c1ccc2[nH]c(O)c(C(=Nc3ccc(N(C)C(=O)CN4CCN(C)CC4)cc3)c3ccccc3)c2c1 | 11.4% (inactive) |
| C1=CN2CC(c3ccccc3)=NNC2c2ccccc21 (stereo not given) | 88.8% (inactive) |
| Cc1ccc2c(n1)C(=O)c1[nH]c3ccccc3c1C2=O | 36.5% (inactive) |
| CCCCN1C(=O)/C(=c2\sc3n(c2=O)C2C(NN=3)N(CC)C(=O)N2CC)c2ccccc21 (stereo not given) | 19.3% (inactive) |
| Cc1cc2c(O)c(-c3cc(Cl)ccc3Cl)c3sc(=O)oc3c2cc1C | 66.9% (inactive) |
| COC(=O)c1cc(-c2ccc(OC)cc2)[nH]c1N/N=C/c1c(Cl)cccc1Cl | 26% (inactive) |
| COc1ccccc1Nc1nc2c(s1)C1=CC[C@H]3[C@@H]4CC[C@H]([C@H](C)CCCC(C)C)[C@@]4(C)CC[C@@H]3[C@@]1(C)CC2 | 99.6% (inactive) |
| COc1cccc([C@H]2c3[nH]c4ccccc4c3C[C@H]3C(=O)N(CCCCCCC(=O)NO)CC(=O)N23)c1 | 62.8% (inactive) |
| O=C1C(Cl)=C(Oc2ccccc2)C(=O)c2ccccc21 | 87.9% (inactive) |
| O=C(O)CCCN1C(=O)/C(=C/C(Cl)=C/c2ccccc2)SC1=S | -6.97% (active) |
| COc1cc2c(c(OC)c1OC)C(=O)CC(c1cccc(NC(=O)c3ccc(Br)cc3)c1)O2 (stereo not given) | 61.5% (inactive) |
| C#Cc1cccc(Nc2ncnc3ccc(-c4cncc(NS(C)(=O)=O)c4)cc23)c1 | 24.2% (inactive) |
| Cc1ccc(/C=C2\CN(C(=O)OC(C)(C)C)C/C(=C\c3ccc(C)cc3)C2=O)cc1 | 60.7% (inactive) |
| CC(C)(C)n1cc(-c2ccnc(NCCCNS(=O)(=O)c3ccc(F)cc3)c2)c(-c2cccc(F)c2)n1 | 66.5% (inactive) |
| CC1(C)CC[C@]2(C(=O)O)CC[C@]3(C)C(=CC[C@@H]4[C@@]5(C)C/C(=C/O)C(=O)C(C)(C)[C@@H]5CC[C@]43C)[C@@H]2C1 | 65.7% (inactive) |
| Cc1ccc(S(=O)(=O)N2CCCC2CO)cc1 (stereo not given) | 101% (inactive) |
| COc1cc(OC)c2sc(-c3ccc(-n4cncc4-c4ccc(OC)c(OC)c4)cc3)nc2c1 | 72.3% (inactive) |
